Screens (PubChem)
HT1080 IDH1KD tx: qHTS for induction of synthetic lethality in tumor cells producing 2HG: qHTS for the HT-1080-IDH1KD cell line. HT-1080 IDH1 knockdown viability, ATP luminescence, 48 h. Potency, µM (series often up to 46.1 µM), inactives show top-dose activity, negative = toxicity, usual class: cytotoxic. hit rate 2% among 360,000. AID 686971, 2013;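 further: potency means the concentration at half of the fitted maximal effect; 0% = DMSO wells and -100% = cell-free medium wells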
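After a 2 h attachment period, IDH1KD HT-1080 cells took pin-transferred compound for 48 h at 37 °C; ATP-based luminescence after 10 min room-temperature reagent incubation reported viability.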
TDP1 cell noCPT: qHTS for Inhibitors of human tyrosyl-DNA phosphodiesterase 1 (TDP1): qHTS in cells in absence of CPT. Potency, µM (doses to about 46.2 µM), without a hit: at the top dose activity change, negative = growth inhibition, most hits filed as inhibitors. hit rate 15% among 420,000. DT40 Tdp1-/- hTDP1 cells, no CPT, ATP luminescence, 48 h. AID 686978, 2013; further: potency means the concentration at half of the fitted maximal effect; nearly all actives have a fitted effect of over 55% in size
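No-CPT arm: Tdp1-/-;hTDP1 DT40 cells (400/well) plus compounds, incubated ≥48 hr at 37 °C. Readout CellTiter-Glo luminescence.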
HT1080NT lethal: qHTS for induction of synthetic lethality in tumor cells producing 2HG: qHTS for the HT-1080-NT fibrosarcoma cell line; hit rate 1.6% among 360,000; HT-1080-NT fibrosarcoma viability, CellTiter-Glo ATP luminescence, 48 h; Potency, µM (titrated, usually from 46.1 µM), for inactives: at the highest dose activity, negative = less viability, actives largely listed as cytotoxic;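 further: NT is the 2HG producing partner of a matched IDH1 knockdown line; potency means the concentration at half of the fitted maximal effect; 0% = DMSO-treated cells and -100% = media-only wells without cells; nearly all actives have a fitted effect of over 55% in size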
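HT-1080-NT fibrosarcoma cells (2HG-overproducing), 750 cells/well in RPMI with 5% FBS, dosed after 2 h and incubated 48 h at 37C. CellTiter-Glo luminescence normalized to DMSO and no-cell wells; concentration-response curves fitted and classed.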
DT40 TDP1 CPT: qHTS for Inhibitors of human tyrosyl-DNA phosphodiesterase 1 (TDP1): qHTS in cells in presence of CPT; chicken DT40 Tdp1-/-;hTDP1 cells + 20 nM CPT, ATP luminescence, 48 h; hit rate 12% among 420,000; Potency, µM (titrated, usually from 46.2 µM), for inactives: top-dose activity change, negative = growth inhibition, most hits filed as inhibitors; further: potency means the concentration at half of the fitted maximal effect; nearly all actives have a fitted effect of over 55% in size
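Chicken DT40 Tdp1-/- cells stably complemented with human TDP1 were seeded at 400 cells/well in medium containing 20 nM camptothecin, exposed to pin-transferred compounds, and grown at 37 °C for at least 48 hr. Viability was read as ATP luminescence.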
IL-1B inflam inh: qHTS for Inhibitors of Inflammasome Signaling: IL-1-beta AlphaLISA Primary Screen. THP-1 LPS/ATP IL-1B secretion, AlphaLISA, 16 h; stronger effect = lower value. activity change, % at 57.5 µM. hit rate 4.7% among 360,000. AID 743279, 2014; in the data active means activity change below about -50%; inconclusive means mostly about -30% to -49%
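THP-1 cells pretreated 1 hr with compounds (up to 57.5 uM final), then stimulated with LPS (250 ng/mL final) plus ATP (1.25 mM final); secreted IL-1B measured by AlphaLISA after 16 hr, decreased signal indicating inhibition.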
Numbers without * were called inactive; ? = inconclusive; nt = no result given; [ ] = another dose, or the depositor's remark. A selection: hits, their analogues and other compounds. The true share with any hit is near 19%. Unless noted, the call rests on the fitted dose curve; in most records, active means well fitted curve in the direction sought with a large enough effect; inconclusive means small, poorly fitted or top-dose-only effect, or another doubt; inactive means no such curve, though single readings can be large; an effect the other way counts as inactive or inconclusive. Unless noted, on the % scale 0 is the no-effect control and ±100 the full control effect.

SMILES	HT1080 IDH1KD tx	TDP1 cell noCPT	HT1080NT lethal	DT40 TDP1 CPT	IL-1B inflam inh
COc1ccccc1NC(=O)c1c(C)oc2c1CCCC2	6.7%	?	?	?	15.0
COc1cccc(C2CC(c3ccccc3Cl)Nc3ncnn32)c1 (configuration not stated)	-2.7%	?	-2.5%	25.9µM*	?
COc1cc2c(cc1OC)C(COc1ccc([N+](=O)[O-])cc1)N(C(C)=O)CC2 (configuration not stated)	-20.1%	18.4µM*	?	23.1µM*	-3.6
CN(C)C(=O)c1ccc(-c2nccc(NCc3cccs3)n2)cc1	nt	-7.8%	nt	-11.9%	nt
O=C1CN(C(=O)c2cccc(Br)c2)c2ccccc2N1	?	11.6µM*	14.6µM*	14.6µM*	21.1
Cc1nc(SCC(=O)Nn2c(-c3ccccc3)nc3ccccc3c2=O)n[nH]1	-0.8%	-6.7%	9.7%	-19.0%	24.5
O=C(NCCO)c1cc2c([nH]c3ccccc32)c(-c2ccccc2)n1	-28.8%	16.4µM*	-24.7%	?	?
O=C(CCc1nc2ccccc2c(=O)[nH]1)N1CCN(c2ccccc2Cl)CC1	-0.5%	16.4µM*	6.2%	20.6µM*	-4.1
O=C(NCc1cc(C(F)(F)F)cc(C(F)(F)F)c1)C1CC(c2ccccc2C(F)(F)F)=NO1 (configuration not stated)	-0.8%	-1.0%	0.0%	8.3%	17.4
NCCC(=O)[N-][C@@H](Cc1cnc[nH]1)C(=O)O.[Zn]	nt	2.8%	nt	-1.4%	nt
CCOc1cc(/C=C/c2cc(C(F)(F)F)[nH]c(=O)n2)ccc1O	?	?	?	?	-62.6*
O=S(=O)(Nc1ccc(-c2ccc(N3CCCC3)nn2)cc1)c1ccc(OC(F)(F)F)cc1	nt	?	nt	14.6µM*	nt
Cc1ccc(C)c(S(=O)(=O)Nc2ccc3[nH]c(=O)[nH]c3c2)c1	-16.8%	?	1.5%	?	10.8
CCN(CC)CCN(C(=O)c1cc2ccccc2cc1OC)c1nc2ccc(F)cc2s1	?	?	18.4µM*	18.4µM*	-58.6*
CCc1ccc(C=C2SC(=S)N(CCCC(=O)Nc3ccc(C(=O)O)cc3)C2=O)cc1	-29.2%	18.4µM*	-28.6%	?	-6.1
C/C(=N\NC(=O)c1n[nH]c2c1CCC2)c1cccs1	17.0%	-4.3%	16.1%	0.8%	nt
Cc1c(Cl)cccc1-n1c(SCC(=O)N2CCC(C(=O)O)CC2)nc2ccccc2c1=O	10.5%	3.1%	0.0%	-2.0%	8.4
Cc1ccc(CNC(=O)CCn2ccc3cc(S(=O)(=O)N4CCCC4)ccc32)cc1	-18.6%	?	-12.6%	?	12.8
CCC[C@@H]1C[C@@H](C(=O)N[C@@H]([C@H]2O[C@H](SC)[C@H](O)[C@@H](O)[C@H]2O)[C@H](C)Cl)N(C)C1	nt	-12.2%	nt	-28.0%	nt
COc1ccc(-n2nnnc2C(c2ccccc2OC(F)(F)F)N2CCN(C/C=C/c3ccccc3)CC2)cc1 (configuration not stated)	-20.3%	16.4µM*	-21.3%	23.1µM*	-10.1
CN(Cc1ccccc1)C(=O)COC(=O)c1cc(=O)c2ccccc2o1	-0.1%	-8.6%	0.8%	4.0%	20.3
COc1cc2ccccc2cc1C(=O)Nc1ccc(C)cc1	?	?	?	?	-2.9
CCC[N+](CC#CCO)(CC#Cc1ccccc1)CCC	14.8%	-3.2%	14.5%	0.7%	-2.6
CC(C)c1nc2sc3c(N4CCCCC4)ncnc3c2c2c1CCCC2	nt	-3.2%	nt	6.1%	nt
N#CC1=C(N)N(c2ccc(Br)cc2)C2=C(C(=O)CCC2)C1c1cccnc1 (configuration not stated)	?	20.0%	12.6µM*	-28.1%	-25.0
